These results are taken from PubChem BioAssay AID588453 (National Center for Advancing Translational Sciences (NCATS), 2011).

Hit rate of the full screen: of about 390,000 compounds, about 4,000 (1%) were called active. A call without a number means that no potency is given here. Another 4% or so got no clear call; they are omitted. Calls come from the whole dose curve; as a rule, active = well fitted inhibition curve with a large enough effect; inconclusive = small, poorly fitted or top-dose-only effect; inactive = no such curve, though single readings can be large or run the other way. Many of the other results were omitted from the sample, so actives are more common in it than they were.
Potency is the fitted concentration of half-maximal effect.

Thioredoxin reductase 1, cytoplasmic (Rattus norvegicus), sequence (O89049 whole entry, looked up): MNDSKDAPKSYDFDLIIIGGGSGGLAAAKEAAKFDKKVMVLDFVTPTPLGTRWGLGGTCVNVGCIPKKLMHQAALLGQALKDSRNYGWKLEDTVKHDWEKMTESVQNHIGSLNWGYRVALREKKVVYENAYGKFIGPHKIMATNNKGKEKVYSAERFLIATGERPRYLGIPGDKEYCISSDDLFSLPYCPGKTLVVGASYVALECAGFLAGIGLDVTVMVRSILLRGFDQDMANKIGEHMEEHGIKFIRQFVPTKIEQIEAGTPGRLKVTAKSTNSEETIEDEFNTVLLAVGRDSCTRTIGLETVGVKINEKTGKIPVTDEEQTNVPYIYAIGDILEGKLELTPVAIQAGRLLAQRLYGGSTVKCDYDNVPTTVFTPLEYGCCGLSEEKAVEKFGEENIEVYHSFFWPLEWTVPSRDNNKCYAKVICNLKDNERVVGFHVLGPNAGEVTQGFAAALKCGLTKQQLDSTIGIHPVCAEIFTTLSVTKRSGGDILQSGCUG

The test concerns the target Thioredoxin reductase 1, cytoplasmic (Rattus norvegicus) (UniProt O89049). As to the kind of experiment: qHTS Assay for Inhibitors of Mammalian Selenoprotein Thioredoxin Reductase 1 (TrxR1): qHTS. Note: nearly all actives have a fitted effect of over 65% in size. The following applies: recombinant rTrxR1, NADPH fluorescence consumption, selenite substrate; series mostly up to 114 µM. A digest of the protocol:
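Rat TrxR1 (90 nM in the dispensed reagent) was pre-reduced with 400 uM NADPH for 5 min at room temperature, then incubated with compound for 15 min. After 400 uM selenite was added, NADPH fluorescence (Ex 340/Em 450 nm) was followed for 8 min.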
Background: Quantitative high-throughput screening tests each substance at several concentrations.
For `Cc1cccc(-c2nnc(SCC(=O)N3CCCc4ccccc43)o2)c1`, the Potency result was “inactive”.
On to `CCOc1ccc(NC(=O)CN(Cc2ccccc2)S(=O)(=O)c2ccc(Cl)cc2)cc1`, for which the Potency result is “inactive”.
The value for `Cc1ccc(N(CC(=O)NCC(C)c2ccccc2)S(=O)(=O)N(C)C)cc1` (stereo unspecified) was “inactive”.
Regarding `O=c1cc(-c2ccccc2)[nH]c2nc(Cl)ccc12`, the Potency result was “inactive”.
As for `COc1ccc(C(=O)C2CCCN(S(=O)(=O)c3cccc(C)c3)C2)c(C)c1` (stereo unspecified), the Potency result was “inactive”.
Take `COc1ccc(N2CCN(C(=O)C3CCCN(C(=O)c4cc5sccc5n4C)C3)CC2)cc1` (stereo unspecified): the Potency result was “inactive”.
Consider `CC(C)(C(=O)NO)c1ccccc1`, for which the Potency entry was “inactive”.
As for `COc1ccc(-c2cn3c(n2)sc2cc(C(=O)Nc4ccccc4F)ccc23)cc1`, the Potency result was “inactive”.
The result for `COc1ccc(NS(=O)(=O)c2cc3c4c(c2)CC(=O)N4CCC3)cc1Cl` reads “inactive”.
For the compound `Cn1c(=O)c(C(=O)O)nn(-c2ccccc2)c1=O`, the Potency entry was “inactive”.
As to `O=C1/C(=C\c2ccc(O)cc2)CCC1CNc1ccc(Cl)cc1` (stereo unspecified), the Potency was 22.4 µM (active).
`C[N+]1(CC(=O)c2cccs2)CCOCC1`: the Potency result is “inactive”.
On to `CCc1nn(CC(=O)Nc2cc(C)cc(C)c2)c(=O)c2cc3sccc3n12`, for which the Potency entry is “inactive”.
For `Cc1ccc(NC(=O)c2cc(-c3ccc(C)o3)nc3ccccc23)nc1`, the Potency is 14.1 µM (active).
Turning to `COc1cc(OC)c(OC)cc1/C=C/c1nc2ccccc2c(=O)n1-c1ccc(Br)c(C)c1`, the Potency entry is “inactive”.
The result for `CN(C)/C=C1/Nc2ccccc2C1=O` reads 35.5 µM (active); that for `CCCCCCCC(=O)NC(Nc1ccccc1OC)C(Cl)(Cl)Cl` (stereo unspecified), “inactive”.
Turning to `Cc1cc(C)c2c(NC(=O)C3CC3)nn(C)c2n1`, the Potency entry is “inactive”.
Turning to `Cc1ccccc1C(=O)Nc1sc2c(c1C(=O)N1CCC(C)CC1)CCCC2`, the Potency entry is “inactive”.
Consider `Oc1ccc(N2CCN(C(=S)NCc3ccccc3)CC2)cc1`, for which the Potency entry was “inactive”.
Take `CCCc1[nH]nc2c1C(c1ccc(Br)s1)C(C#N)=C(N)O2` (stereo unspecified): the Potency is 44.7 µM (active).
The result for `COc1cc(Cl)c(C)cc1NC(=O)CSc1nnc(CN2CCCC2)o1` reads “inactive”; that for `C(=Nc1ccc(/C=C/c2ccnc3ccccc23)cc1)c1cc2c3c(c1)CCCN3CCC2`, “inactive”; that for `COc1ccc(CNC(=O)Cn2nnc(-c3ccc(S(C)(=O)=O)cc3)n2)cc1`, “inactive”.
For `Cc1ccc(CNC(=O)C2(C(F)(F)F)C/C(=C\Cc3ccccc3)CCCO2)o1` (stereo unspecified), the Potency was 28.2 µM (active).
Turning to `O=C(NCCS(=O)(=O)N1CCN(c2ccc(F)cc2)CC1)c1ccccc1Br`, the Potency result is “inactive”.
As for `O=C(/C=C/c1ccco1)Nc1cccc(-c2nc3ccccc3[nH]2)c1`, the Potency was 79.4 µM (active).
As to `O=c1cc(-c2ccccc2)n2c(SCc3ccccc3)nnc2[nH]1`, the Potency result was “inactive”.
The result for `O=C(c1noc2c1CCCC2)N1CCc2ccccc2C1` reads “inactive”; that for `Cc1ccc2nc(N3CCN(c4cccc(Cl)c4)CC3)c3nnnn3c2c1`, “inactive”; that for `COc1cc2[nH]c(=S)n(Cc3ccc(C)o3)c(=O)c2cc1OC`, 8.91 µM (active).
In the case of `COC1=CC(=O)OC(c2ccc(OC)cc2)C1` (stereo unspecified), the Potency entry was “inactive”.
With `O=C(NCCc1ccccc1)c1ccc2c(c1)N(Cc1ccccc1)C(=O)c1ccccc1S2(=O)=O`, the Potency result was “inactive”.
Regarding `COc1cc(-n2c(C)nc3cc(C(=O)NCc4ccco4)ccc32)cc(OC)c1OC`, the Potency result is “inactive”.
The value for `CCOc1ccc(OCC)c(Nc2nc3ccccc3n3nnnc23)c1` was “inactive”; that for `CN(N=O)c1ccc(C=C2c3ccccc3-c3ccccc32)cc1` was “inactive”.
As to `O=C(CSc1ccc(-c2ccco2)nn1)Nc1cccc(F)c1`, the Potency is 25.1 µM (active).
For the compound `Cc1cccc(C2CC(=O)Oc3c2c(=O)n(C)c2ccccc32)c1` (stereo unspecified), the Potency result was “inactive”.
The value for `O=C(O)/C(=C/c1c(C(=O)O)[nH]c2cc(Cl)cc(Cl)c12)c1ccccc1` was “inactive”.
`Cc1noc(/C=C/N(C)C)c1S(=O)(=O)N1CCCC(C(=O)Nc2cccc(F)c2)C1` (stereo unspecified): the Potency entry is “inactive”.
The value for `Cc1ccc(CN2CCC(n3nccc3NC(=O)CCCc3ccccc3)CC2)o1` was 70.8 µM (active); that for `COc1ccc2c(c1)CCc1c(C(=O)Nc3cc(C)ccc3O)noc1-2` was “inactive”; that for `CCCOc1ccc(C(=O)Nc2ccc3oc(-c4cccc(Cl)c4Cl)nc3c2)cc1` was “inactive”.
Turning to `O=C(N1CCOCC1)N1CCOCC1`, the Potency entry is “inactive”.
Take `Cc1ccc(C)c2sc(NC(=O)c3ccc(S(=O)(=O)N4CCCC4)cc3)nc12`: the Potency result was “inactive”.
Regarding `c1ccc(-c2nccc(-c3ccc(-n4cnc5ccccc54)cc3)n2)nc1`, the Potency entry is “inactive”.
For `CS(=O)c1ccc(/C=C2\C=Cc3ccccc32)cc1` (stereo unspecified), the Potency entry is “inactive”.
On to `O=C(NC(=S)Nc1ccccc1C(=O)O)c1ccc(-c2ccc(Br)cc2)o1`, for which the Potency was 44.7 µM (active).
Turning to `N#C/C(=C/c1ccc(N2CCOCC2)o1)C(=O)N1CCOCC1`, the Potency is 50.1 µM (active).
Regarding `O=C(CCc1nc(CN2CCN(S(=O)(=O)c3ccc(Br)cc3)CC2)no1)N1CCCCC1`, the Potency result is “inactive”.
The result for `CCCS(=O)(=O)c1ncc(Cl)c(C(=O)Nc2scc(-c3ccccc3)c2C(=O)OCC)n1` reads 4.47 µM (active).
Consider `Cc1cccc(C(=O)O)c1[N+](=O)[O-]`, for which the Potency entry is “inactive”.
In the case of `COc1ccccc1-c1noc(CSc2nnc(-c3ccccc3)n2-c2ccc(C)c(C)c2)n1`, the Potency result is “inactive”.
The value for `O=C(CSc1oc(-c2ccc(F)cc2)nc1S(=O)(=O)c1ccc(Br)cc1)NC1CCCCC1` was “inactive”.
For the compound `Cc1ccccc1N(C(=O)CNC(=O)c1cccs1)C(C(=O)NC1CCCC1)c1ccncc1` (stereo unspecified), the Potency result is “inactive”.
As for `COc1cc(NC(=O)c2nc3ccccc3nc2C)cc(OC)c1OC`, the Potency result was “inactive”.
On to `Cc1ccc(-c2nc(S(=O)(=O)c3ccc(C)cc3)c(N3CCCCCC3)o2)cc1`, for which the Potency result is “inactive”.
Take `Cc1nc2sc(C)c(C)n2c(=O)c1S(=O)(=O)NCCc1ccc(Cl)cc1`: the Potency result is “inactive”.
For the compound `COc1cc2nc(C#Cc3nc4cc(OC)c(OC)cc4[nH]3)[nH]c2cc1OC`, the Potency result was “inactive”.
On to `Cc1cc(NC(=O)CCC(=O)N(CC(=O)NC2CCCC2)c2ccc(F)cc2)no1`, for which the Potency entry was “inactive”.
Regarding `NC(=O)CSc1oc(-c2cccs2)nc1S(=O)(=O)c1ccccc1`, the Potency entry is “inactive”.
In the case of `Cn1c(=O)c(Sc2ccc(Cl)cc2)c(O)c2ccccc21`, the Potency entry is “inactive”.
As to `COc1ccc(-c2onc(C)c2C)cc1S(=O)(=O)NCCc1ccccc1`, the Potency entry was “inactive”.
Consider `CC(C)(C)n1nnnc1C(c1ccc(Cl)cc1)N1CCSCC1` (stereo unspecified), for which the Potency entry was “inactive”.
Regarding `COc1cccc(-c2n[nH]c3c2C(c2cccc(O)c2)N(C)C3=O)c1` (stereo unspecified), the Potency entry was “inactive”.
For the compound `CCOC(=O)/C=C/C(=O)OCC(=O)NC(c1ccccc1)c1ccccc1`, the Potency was 28.2 µM (active).
As for `C/C(=N\Nc1cccc(C(=O)O)c1)c1ccc2c(c1)Nc1ccccc1S2`, the Potency result is “inactive”.
Consider `CCOc1ccc(C2c3[nH]c4ccccc4c3CCN2Cc2cccn2-c2ncccn2)cc1` (stereo unspecified), for which the Potency entry was “inactive”.
`N#C/C=C(/c1ccc(F)cc1)N1CCOCC1`: the Potency result was “inactive”.
`Cc1cc(NC(=O)CSc2nc(=O)cc(N)n2-c2ccc(F)cc2)no1`: the Potency result is “inactive”.
For the compound `Cc1ccccc1C(CC(=O)c1cccs1)C(C#N)C#N` (stereo unspecified), the Potency is 10 µM (active).
Regarding `Cc1ccc2oc(C(=O)Nc3ccc(S(=O)(=O)N4CCCCCC4)cc3)cc(=O)c2c1`, the Potency result is “inactive”.
On to `Cc1ccc(NC(=O)CSc2nc3ccccc3c3nc(CCn4cncc4C)nn23)cc1F`, for which the Potency entry was “inactive”.
Regarding `CCc1ccc(NC(=O)C2CCCN2S(=O)(=O)c2ccc3nc(-c4ccccc4)[nH]c3c2)cc1` (stereo unspecified), the Potency result was “inactive”.
Regarding `C[C@H](CO)N1C[C@H](C)[C@H](CN(C)C(=O)Nc2ccc(C(F)(F)F)cc2)Oc2c(NC(=O)c3ccncc3)cccc2C1=O`, the Potency is 56.2 µM (active).
For `COc1ccc(-c2nc(=N)sn2-c2ccccc2)cc1`, the Potency result is “inactive”.
In the case of `Oc1c(C(c2ccc(F)cc2)N2CCN(Cc3ccccc3)CC2)sc2nc(-c3ccco3)nn12` (stereo unspecified), the Potency result is “inactive”.
As for `CCc1ccc(NS(=O)(=O)c2ccc3[nH]cc(C(=O)NCCc4cccc(C)c4)c(=O)c3c2)cc1`, the Potency entry is “inactive”.
In the case of `Nc1nc(N)c(N=O)c(N)n1`, the Potency result was “inactive”.
As for `OCCNc1ncnc2oc(-c3ccco3)c(-c3ccco3)c12`, the Potency was 50.1 µM (active).
In the case of `CSc1n[nH]c(-c2ccco2)n1`, the Potency result is “inactive”.
For `CCNC(=O)Cn1nc(C)n2c(cc3c(OC)cccc32)c1=O`, the Potency entry was “inactive”.
On to `CCOc1ccc(C(=O)CCN2CCOCC2)cc1`, for which the Potency was 3.16 µM (active).
On to `COc1ccc(Cn2c(=O)n(-c3ccccc3C)c(=O)c3c4c(sc32)CN(C(C)=O)CC4)cc1`, for which the Potency result is “inactive”.
As for `Cc1ccc(Cn2c(C)nc3c(c2=O)c2nc4ccccc4nc2n3Cc2ccco2)cc1`, the Potency was 10 µM (active).
Turning to `COc1ccc2[nH]c3c(c2c1)CCN(C(=O)CCC1CCCC1)C3c1ccc(F)cc1` (stereo unspecified), the Potency result is “inactive”.
In the case of `CCCn1c(=O)c2[nH]c(-c3ccc(OCC(=O)NCCN)cc3)nc2n(CCC)c1=O`, the Potency entry was “inactive”.
Take `Cc1ccc(-c2c3c(=O)n(C)c(=O)n(C)c3cn2-n2cnnc2)cc1`: the Potency was 50.1 µM (active).
Take `CC1=C(C)CC2C(=O)N(c3cccc4ccccc34)C(=O)C2C1` (stereo unspecified): the Potency is 14.1 µM (active).
Consider `COC(=O)c1ccc(NC(=O)CCc2c(C)nn(-c3ccc(N4CCCC4)nn3)c2C)cc1`, for which the Potency entry is “inactive”.
Consider `COC(=O)C(CC(=O)Nc1cc(C)ccc1C)Nc1ccccc1OC` (stereo unspecified), for which the Potency entry is “inactive”.
In the case of `CCc1ccc(N(CC)C(=O)CCn2cnc3onc(-c4ccc(F)cc4)c3c2=O)cc1`, the Potency result was “inactive”.
Regarding `Cc1cc(N2CCN(c3cccc(C(F)(F)F)c3)CC2)n2nc(-c3ccccc3)nc2n1`, the Potency entry was “inactive”.
Turning to `COc1ccc(CCN2C(=O)CC(N3CCC(C(N)=O)CC3)C2=O)cc1OC` (stereo unspecified), the Potency is 22.4 µM (active).
For the compound `Cc1ccsc1CN(C(=O)c1oc2ccc(Br)cc2c1C)C1CCS(=O)(=O)C1` (stereo unspecified), the Potency result was “inactive”.
As to `OC(CBr)CN1CCCCC1` (stereo unspecified), the Potency result was “inactive”.
Consider `COc1ccccc1N1CCN(C(=O)C2CCN(S(=O)(=O)c3c(C)noc3/C=C/c3ccc(C)cc3)CC2)CC1`, for which the Potency entry was “inactive”.
As for `O=C(NC1CC(=O)N(c2ccc(Cl)cc2)C1)C1CCCC1` (stereo unspecified), the Potency entry was “inactive”.
In the case of `CCOc1ccc(N(Cc2ccccc2)C(=O)c2nc(SCC)ncc2Cl)cc1`, the Potency result was “inactive”.
With `COc1ccc(-c2nc3ccc(C(=O)NCc4ccc(C)cc4)cc3nc2-c2ccc(OC)cc2)cc1`, the Potency result was “inactive”.
The value for `CCCCNC(=O)CN1C(=O)NC(Cc2ccccc2)(Cc2ccccc2)C1=O` was “inactive”.
